In the supplement of paper PMC6805474:
Values without a mark were called inactive.

System: Schistosoma mansoni schistosomula (Liberian)
Assay: drug effect (1 - score/DMSO control score) (fraction); higher = more antischistosomal effect, active = 0.5 or more; extreme values may be limits of the assay
Details: 24 h; 10 µM
Procedure, shortened: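 Liberian-strain Schistosoma mansoni schistosomula, mechanically transformed from cercariae and pre-incubated at least 12 h, were exposed in duplicate (50 per well, flat-bottom 96-well plates) to 10 µM compound in Medium 199 with 5% FCS at 37 °C, 5% CO2, with 0.1% DMSO control wells. Wells were scored visually (10×) at 24, 48 and 72 h on a quarter-point scale from 3 (normal) to 0 (dead). Drug effect was derived from the mean test-well score relative to the mean DMSO-control score. Negative values were set to zero, and plates were valid only if control wells averaged at least 2.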

Structure (SMILES) | drug effect
O=C(Nc1ccc(F)c(-c2nc3cc(-c4ccccc4)cnc3[nH]2)c1)N1CCCC1 | 0.676 (active)
O=C(C(Cc1c[nH]c2ccccc12)NS(=O)(=O)c1ccc(Cl)cc1)N1CCCCC1 (centres undefined) | 0.05
N=C(N)c1ccc(-c2cc(-c3ccccc3)on2)cc1 | 0.182
Nc1ncc(-c2cn[nH]c2)cc1-c1nc2cc(Cl)cnc2[nH]1 | < 0
NC(=O)c1cc(-c2ccsc2)ccc1OCCOc1ccccc1 | 0.158
CC(C)(C)n1nc(Cc2cccc3ccccc23)c2c(N)ncnc21 | 0.15
O=C([C@@H](c1ccc(Cl)cc1)c1cccnc1)N1CCN(c2ccc(C(F)(F)F)cc2)CC1 | 0.75 (active)
CCc1ccc([C@@H]2C[C@H](C(F)(F)F)n3ncc(C(=O)NCc4ccc(OC)cc4)c3N2)cc1 | 0.1
COc1ccc2nccc(NC(=O)C3CCN(CCc4ccc(Cl)cc4)CC3)c2n1 | 0.05
c1ccc(-c2cc(N3CCCCC3)c3ccccc3n2)nc1 | 0.15
O[C@@H](c1cc(C(F)(F)F)nc2c(C(F)(F)F)cccc12)[C@H]1CCCCN1 | 0.955 (active)
NS(=O)(=O)c1cccc(-c2ccc3ncc(N4CCOCC4)nc3c2)c1 | 0.15
Nc1ncnc2c1c(-c1cnc3ccccc3c1)nn2CC1CCNCC1 | 0.2
CO[C@H]1/C=C/O[C@@]2(C)Oc3c(C)c(O)c4c(O)c(/c(=C/NN5CCN(C)CC5)c(O)c4c3C2=O)=N\C(=O)/C(C)=C\C=C/[C@H](C)[C@H](O)[C@@H](C)[C@@H](O)[C@@H](C)[C@H](OC(C)=O)[C@@H]1C | 0.0455
COc1ccc(-c2cnc3ccc(NCc4ccc(S(N)(=O)=O)cc4)nn23)cn1 | 0.15
c1coc(CNc2nc(N3CCCCC3)nc3ccccc23)c1 | 1 (active)
CCOC(=O)NC(=O)c1ccsc1NC(=O)c1nc2ccccc2s1 | 0.0909
COc1ccc(Cn2cnc3c(-c4ccco4)nc(Cl)nc32)cc1 | 0.105
Cc1ccc(NC(=O)CC2COc3ccccc3O2)cc1Cl (centres undefined) | 0.136
O=C(NCCc1ccccc1)c1cc(-c2cccnc2)cnc1NCC1CC1 | 0.2

Structure (SMILES) | drug effect
CCN(CC)S(=O)(=O)c1ccc(Cl)c(C(=O)Nc2ccc3nc(C)sc3c2)c1 | 0.05
CCN(CC)C(=O)N1CCN(C)CC1 | 0.15
CC(C)n1ncc2c(C(=O)NCC(c3cccs3)N3CCOCC3)cc(-c3ccccc3)nc21 (centres undefined) | 0.273
Cc1nn(C)cc1C(C)Nc1nncc(-c2ccc(C(F)(F)F)cc2)n1 (centres undefined) | 0.136
c1ccc(Oc2ccc(-c3cc(N4CCOCC4)[nH]n3)cc2)cc1 | 0.15
Cc1cccnc1NC(=O)c1cccc(OCc2c(C)noc2C)c1 | 0.0909
Cc1cc(OCC(=O)NCc2ccccc2)c2cc(Br)ccc2n1 | 0.1
O=C(Nc1nc(-c2ccccn2)cs1)C1CC1c1ccccc1F (centres undefined) | 0.182
CNC(=O)c1cc(S(=O)(=O)N2CCN(c3ccccn3)CC2)cs1 | 0.1
O=C(CN1CCOCC1)Nc1ccc2ncnc(Nc3ccc(OCc4cccc(F)c4)c(Cl)c3)c2c1 | 0.3
COc1ccccc1C(C)NCC(=O)Nc1cc(C(F)(F)F)ccc1Cl (centres undefined) | 0.15
Nc1ccc(C(=O)Nc2ccc(-c3nc4ccccc4o3)cc2)cc1 | 0.0909
CC1CCCN(C(=O)C(C)Nc2cc(Cl)ccc2N2CCOCC2)C1 (centres undefined) | 0.15
CC(C)(C(=O)Nc1ccc(F)cc1)n1cc(-c2ccccc2F)cn1 | 0.135
COc1ccc(C2CC(c3cccs3)=NN2C(=O)c2ccco2)cc1OC (centres undefined) | 0.1
CO[C@@H](C(=O)N1Cc2[nH]nc(NC(=O)c3ccc(N4CCN(C)CC4)cc3)c2C1)c1ccccc1 | 0.15
CNc1snc(C)c1C(=O)NCCOc1ccc(OC)cc1 | 0.0909
COc1ccc(-c2cnc3ccc(N4CCCC4)nn23)cc1OC | 0.784 (active)
Cc1ccc2nc(C)c(-c3ccn(Cc4ccccc4)n3)n2c1 | < 0
